Assay results: PubChem BioAssay (Tox21)
Inconclusive results are not listed. Entries that show only a call come without a potency. The source made the active and inactive calls. Unless noted, calls come from the whole dose curve; as a rule, active = well fitted curve in the direction sought with a large enough effect in the repeat runs; inconclusive = weak or mixed curves; inactive = no such curve, though single readings can be large; an effect the other way counts as inactive or inconclusive.

Legend:
[1] = qHTS assay to identify small molecule agonists of the peroxisome proliferator-activated receptor delta (PPARd) signaling pathway - cell viability counter screen (AID 743211); note: nearly all actives have a fitted effect of over 55% in size; note: potency is the fitted concentration of half-maximal effect
Procedure, shortened: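 PPARd-bla HEK293H cells (3000/well) were pre-incubated 5 h at 37 C, then exposed to compound for 17 h at 37 C. After 2 h with LiveBLAzer substrate, CellTiter-Glo was added to the same wells; luminescence read after 30 min at room temperature.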

[2] = target: Peroxisome proliferator-activated receptor delta (Homo sapiens) (UniProt Q03181); assay: qHTS assay to identify small molecule agonists of the peroxisome proliferator-activated receptor delta (PPARd) signaling pathway (AID 743212; calls by dose curve; note: potency is the fitted concentration of half-maximal effect)
Procedure, shortened: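 GeneBLAzer PPARd UAS-bla HEK293H cells (beta-lactamase reporter under UAS control), plated and rested 5 h at 37 C, then exposed to compounds in DMSO at 37 C; LiveBLAzer B/G FRET substrate added, 2 h room temperature, fluorescence read.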

[3] = qHTS assay to identify small molecule antagonists of the peroxisome proliferator-activated receptor delta (PPARd) signaling pathway - cell viability counter screen (AID 743213); note: nearly all actives have a fitted effect of over 50% in size; note: potency is the fitted concentration of half-maximal effect
Procedure, shortened: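 Viability counter-screen, qHTS format: PPARd-bla HEK293H, L165041 300 nM final, 17 h compound exposure at 37 C, CellTiter-Glo luminescence after 30 min RT.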

[4] = target: Peroxisome proliferator-activated receptor delta (Homo sapiens) (UniProt Q03181); assay: qHTS assay to identify small molecule antagonists of the peroxisome proliferator-activated receptor delta (PPARd) signaling pathway (AID 743215; active = well fitted inhibition curve with a large enough effect in the signal ratio in the repeat runs, not every such curve was filed as active; the % refers to the signal ratio;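 note: cells stimulated with agonist L165041 at 300 nM final during compound exposure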; note: potency is the fitted concentration of half-maximal effect)
Procedure, shortened: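 PPARd-bla HEK293H cells (UAS-bla reporter) preincubated 5 h, then given compound plus 300 nM final L165041 agonist for 17 h at 37 C. Beta-lactamase activity read by LiveBLAzer B/G FRET substrate fluorescence after 2 h at room temperature.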

[5] = qHTS assay to identify small molecule antagonists of the farnesoid-X-receptor (FXR) signaling pathway - cell viability counter screen (AID 743221; active = well fitted cell-killing curve with a large enough effect in the repeat runs, not every such curve was filed as active; note: nearly all actives have a fitted effect of over 50% in size)
Procedure, shortened: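 GeneBLAzer FXR-UAS-bla HEK 293T cells, compound plus chenodeoxycholic acid (50 uM final), 16 h at 37 C. CellTiter-Glo added to the same wells after the beta-lactamase read; luminescence read after 30 min at room temperature as viability.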

[6] = target: Vitamin D3 receptor (Homo sapiens) (UniProt P11473); assay: qHTS assay to identify small molecule agonists of the vitamin D receptor (VDR) signaling pathway (AID 743222; calls by dose curve)
Procedure, shortened: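 VDR-bla cells plated 4 h at 37 C, then exposed to compounds for 16 h at 37 C. Beta-lactamase reporter activity measured by fluorescence after 2 h room-temperature loading with LiveBLAzer B/G FRET substrate.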

[7] = target: Vitamin D3 receptor (Homo sapiens) (UniProt P11473); assay: qHTS assay to identify small molecule antagonists of the vitamin D receptor (VDR) signaling pathway (AID 743223; active = well fitted inhibition curve with a large enough effect in the signal ratio in the repeat runs, not every such curve was filed as active; the % refers to the signal ratio; note: potency is the fitted concentration of half-maximal effect)
Procedure, shortened: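 VDR-bla cells were treated with compound plus 3 nM final 1alpha,25-dihydroxyvitamin D3 for 16 h at 37C. Beta-lactamase reporter read by B/G FRET substrate fluorescence after 2 h at room temperature. qHTS format.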

[8] = qHTS assay to identify small molecule agonists of the farnesoid-X-receptor (FXR) signaling pathway - cell viability counter screen (AID 743218); note: nearly all actives have a fitted effect of over 45% in size
Procedure, shortened: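 FXR-UAS-bla HEK 293T cells exposed to compounds for 16 h at 37C. Cytotoxicity read in the same wells by CellTiter-Glo luminescence after 30 min at room temperature, following the beta-lactamase FRET read.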

[9] = target: Bile acid receptor (Homo sapiens) (UniProt Q96RI1); assay: qHTS assay to identify small molecule antagonists of the farnesoid-X-receptor (FXR) signaling pathway (AID 743217; active = well fitted inhibition curve with a large enough effect in the signal ratio in the repeat runs, not every such curve was filed as active; the % refers to the signal ratio)
Procedure, shortened: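 FXR-UAS-bla HEK 293T cells (beta-lactamase reporter) given compound plus chenodeoxycholic acid (50 uM final), 16 h at 37C. LiveBLAzer B/G FRET substrate added for 2 h at room temperature; fluorescence read.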

[10] = target: Bile acid receptor (Homo sapiens) (UniProt Q96RI1); assay: qHTS assay to identify small molecule agonists of the farnesoid-X-receptor (FXR) signaling pathway (AID 743220; active = well fitted activation curve with a large enough effect in the signal ratio in the repeat runs, not every such curve was filed as active; the % refers to the signal ratio)
Procedure, shortened: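 Beta-lactamase reporter under UAS control in GeneBLAzer FXR HEK 293T cells (5000/well) measured with LiveBLAzer FRET substrate after 2 h at room temperature. Compound exposure lasted 16 h at 37C.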

Peroxisome proliferator-activated receptor delta (Homo sapiens), sequence (Q03181 whole entry, looked up): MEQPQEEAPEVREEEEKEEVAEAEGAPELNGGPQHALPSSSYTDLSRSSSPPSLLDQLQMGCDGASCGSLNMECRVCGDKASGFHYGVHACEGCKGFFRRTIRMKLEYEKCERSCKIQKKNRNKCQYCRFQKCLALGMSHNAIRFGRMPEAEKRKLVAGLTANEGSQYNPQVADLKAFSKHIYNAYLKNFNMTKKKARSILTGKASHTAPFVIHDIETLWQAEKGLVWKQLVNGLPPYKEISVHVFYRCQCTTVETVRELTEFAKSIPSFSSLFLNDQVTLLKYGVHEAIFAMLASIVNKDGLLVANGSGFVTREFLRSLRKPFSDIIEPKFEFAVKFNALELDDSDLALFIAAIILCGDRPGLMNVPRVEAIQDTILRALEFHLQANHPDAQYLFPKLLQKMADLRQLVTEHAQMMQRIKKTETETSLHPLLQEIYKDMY
Bile acid receptor (Homo sapiens), sequence (Q96RI1 whole entry, looked up): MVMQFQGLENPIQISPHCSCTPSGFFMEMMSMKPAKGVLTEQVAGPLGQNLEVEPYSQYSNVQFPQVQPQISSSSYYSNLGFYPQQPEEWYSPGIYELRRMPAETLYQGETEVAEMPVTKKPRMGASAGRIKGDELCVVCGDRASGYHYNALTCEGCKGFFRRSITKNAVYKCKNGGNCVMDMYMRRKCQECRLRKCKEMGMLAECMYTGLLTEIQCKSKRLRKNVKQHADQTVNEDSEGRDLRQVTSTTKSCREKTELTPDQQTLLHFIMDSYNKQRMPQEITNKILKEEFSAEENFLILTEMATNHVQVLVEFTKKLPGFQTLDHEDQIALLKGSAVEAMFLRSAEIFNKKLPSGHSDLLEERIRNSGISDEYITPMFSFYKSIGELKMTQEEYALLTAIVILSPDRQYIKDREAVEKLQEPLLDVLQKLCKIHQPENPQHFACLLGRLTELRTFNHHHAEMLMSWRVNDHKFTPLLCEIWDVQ
Vitamin D3 receptor (Homo sapiens), sequence (P11473 whole entry, looked up): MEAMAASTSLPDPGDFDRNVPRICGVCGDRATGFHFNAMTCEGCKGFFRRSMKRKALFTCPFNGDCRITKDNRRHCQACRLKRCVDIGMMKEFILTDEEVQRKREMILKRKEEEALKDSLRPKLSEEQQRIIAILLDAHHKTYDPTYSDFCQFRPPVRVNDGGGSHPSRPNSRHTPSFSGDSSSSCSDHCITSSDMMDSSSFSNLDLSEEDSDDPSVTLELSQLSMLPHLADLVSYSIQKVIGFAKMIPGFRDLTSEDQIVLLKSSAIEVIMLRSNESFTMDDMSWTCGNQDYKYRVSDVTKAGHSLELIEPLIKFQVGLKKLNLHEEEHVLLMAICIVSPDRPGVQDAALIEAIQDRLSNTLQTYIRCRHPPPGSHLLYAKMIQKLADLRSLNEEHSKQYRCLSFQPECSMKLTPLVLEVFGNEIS

| Compound | Potency [1] | Potency [2] | Potency [3] | Potency [4] | Potency [5] | Potency [6] | Potency [7] | Potency [8] | Potency [9] | Potency [10] |
| --- | --- | --- | --- | --- | --- | --- | --- | --- | --- | --- |
| Cc1cc(O)c(C)c(C)c1O | inactive | inactive | inactive | inactive | inactive | – | – | – | – | – |
| CCCCCCNC(=O)n1cc(F)c(=O)[nH]c1=O | inactive | inactive | inactive | inactive | inactive | inactive | inactive | – | – | – |
| CCC(OCCCOC)OC(C)=O (configuration not stated) | inactive | inactive | inactive | inactive | – | inactive | inactive | – | – | – |
| Cc1ccc(C(C)(C)O)cc1 | inactive | inactive | inactive | inactive | inactive | inactive | – | – | – | – |
| CCOC(=O)c1ccc(O)c(O)c1 | inactive | inactive | inactive | inactive | inactive | – | – | inactive | – | – |
| CC(=O)Nc1cc(S(=O)(=O)O)cc2cc(S(=O)(=O)O)c(N=Nc3ccccc3)c(O)c12 | inactive | inactive | inactive | inactive | inactive | inactive | inactive | inactive | – | – |
| O=C(O)C[C@H](NC(=O)OCc1ccccc1)C(=O)O | inactive | inactive | inactive | inactive | inactive | inactive | inactive | inactive | – | – |
| CCC(=O)C1CC(C(C)C)CC=C1C (configuration not stated) | inactive | inactive | inactive | – | inactive | – | – | inactive | – | – |
| CC(C)(O)c1ccc(CNC(=O)c2cccnc2Oc2ccc3nonc3c2)cc1 | inactive | inactive | inactive | inactive | inactive | – | inactive | inactive | – | – |
| O=c1[nH]ncc2ccccc12 | inactive | inactive | inactive | inactive | inactive | inactive | inactive | – | – | – |
| CO[C@]1(NC(=O)CSC(F)F)C(=O)N2C(C(=O)O)=C(CSc3nnnn3CCO)CO[C@H]21 | inactive | inactive | inactive | inactive | inactive | inactive | inactive | – | – | – |
| O=Cc1c2ccccc2c(Cl)c2ccccc12 | inactive | 10.7 µM (active) | inactive | inactive | inactive | inactive | inactive | inactive | – | – |
| Oc1c(I)cc(I)c2cccnc12 | inactive | inactive | inactive | – | inactive | inactive | 21.3 µM (active) | inactive | inactive | – |
| NC(=O)c1ccncc1 | inactive | inactive | inactive | inactive | inactive | inactive | – | – | – | – |
| Nc1nnc(-c2ccc([N+](=O)[O-])o2)o1 | inactive | inactive | inactive | inactive | inactive | inactive | inactive | – | – | – |
| Cc1cscn1 | inactive | inactive | inactive | inactive | inactive | inactive | inactive | – | – | – |
| COc1ccccc1Oc1c(NS(=O)(=O)c2ccc(C(C)(C)C)cc2)nc(-c2ncccn2)nc1OCCO | inactive | inactive | inactive | inactive | inactive | – | inactive | inactive | – | – |
| C=CC(C)(CCC=C(C)C)OC(=O)CC(C)C (configuration not stated) | inactive | inactive | inactive | inactive | – | inactive | – | inactive | – | – |
| C[C@@H](O[C@H]1OCCN(Cc2n[nH]c(=O)[nH]2)[C@H]1c1ccc(F)cc1)c1cc(C(F)(F)F)cc(C(F)(F)F)c1 | 26.6 µM (active) | inactive | 26.6 µM (active) | 29.8 µM (active) | – | – | – | – | – | inactive |
| Nc1cccc2c1CN(C1CCC(=O)NC1=O)C2=O (configuration not stated) | inactive | inactive | inactive | inactive | inactive | inactive | – | inactive | – | – |
| CO/N=C(/C(=O)N[C@@H]1C(=O)N2C(C(=O)O)=C(COC(N)=O)CS[C@H]12)c1ccco1 | inactive | inactive | inactive | inactive | inactive | inactive | inactive | inactive | – | – |
| CC/C=C1/OC(=O)c2ccccc21 | inactive | inactive | inactive | inactive | inactive | inactive | inactive | inactive | – | – |
| CC=C(Cl)Cl | inactive | inactive | inactive | inactive | inactive | inactive | inactive | – | – | – |
| COC(=O)CS | inactive | inactive | inactive | inactive | inactive | inactive | – | inactive | – | – |
| Cc1ccc(OC(=O)c2ccccc2O)cc1 | inactive | inactive | inactive | inactive | – | inactive | inactive | – | – | – |
| CC(=O)N/N=C/c1ccc([N+](=O)[O-])o1 | inactive | inactive | inactive | inactive | inactive | inactive | – | inactive | – | – |
| CCCCCCCCCI | inactive | inactive | inactive | inactive | inactive | – | – | – | – | – |
| CCCC(=O)C(=O)O | inactive | inactive | inactive | inactive | inactive | – | – | inactive | – | – |
| O=C(/C=C/c1ccc(O)c(O)c1)O[C@@H]1C[C@@](OC(=O)/C=C/c2ccc(O)c(O)c2)(C(=O)O)C[C@@H](O)[C@@H]1O | inactive | – | inactive | inactive | inactive | inactive | inactive | – | – | – |
| O=C(Cn1ccnc1[N+](=O)[O-])NCCO | inactive | – | inactive | inactive | inactive | inactive | inactive | inactive | inactive | inactive |
